# ELG1 repair inh: inhibitors of ELG1-dependent DNA repair in HEK293T cells. 2.3% of 330,000 active. Potency, µM (highest dose often 46.1 µM), for the others: at the highest dose activity change, negative = inhibition, most hits filed as inhibitors. HEK293T ELG1-luciferase reporter, luminescence, 16 h; DNA damage induced by 5-fluorouridine. AID 504467; note: potency is the fitted concentration of half-maximal effect; % is set by controls: 0 for no effect and ±100 for the full control effect; nearly all actives have a fitted effect of over 55% in size
#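 Cells (2,000 per well) received 5-fluorouridine plus test compound or DMSO and were incubated 16 hr at 37 °C, 5% CO2. Luciferase activity was read by luminescence 30 min after ONE-Glo addition; signal suppression marked inhibition of damage-induced ELG1 function.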
# Giardia killer: Giardia lamblia killing. Giardia lamblia trophozoite viability. AID 540267. activity change, % at 7.66 µM, hits read low. 0.15% of 340,000 active; in the data active = activity change below about -80%; inconclusive = between about -30% and that limit;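 note: parasites exposed to compound for two days anaerobically before the ATP read; % is set by controls: 0 for no effect and ±100 for the full control effect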
#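 Media and compound were dispensed first, then trophozoites at 100 cells/well; plates sat 48 hrs at 37 deg C without oxygen before ATP luminescence reagent was added and read after 15-30 min at room temperature.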
# RORg inh: blocks mouse ROR gamma transcriptional activity; 5.4% of 310,000 active; Drosophila S2 Gal4-RORgamma UAS-luciferase reporter, 20 h; P51450; Potency, µM (series often up to 53.6 µM), for the others: at the highest dose activity change, negative = inhibition, actives largely listed as inhibitors; note: potency is the fitted concentration of half-maximal effect; % is set by controls: 0 for no effect and ±100 for the full control effect; nearly all actives have a fitted effect of over 60% in size
# Target sequence (P51450 whole entry, looked up, the tested form may be a part): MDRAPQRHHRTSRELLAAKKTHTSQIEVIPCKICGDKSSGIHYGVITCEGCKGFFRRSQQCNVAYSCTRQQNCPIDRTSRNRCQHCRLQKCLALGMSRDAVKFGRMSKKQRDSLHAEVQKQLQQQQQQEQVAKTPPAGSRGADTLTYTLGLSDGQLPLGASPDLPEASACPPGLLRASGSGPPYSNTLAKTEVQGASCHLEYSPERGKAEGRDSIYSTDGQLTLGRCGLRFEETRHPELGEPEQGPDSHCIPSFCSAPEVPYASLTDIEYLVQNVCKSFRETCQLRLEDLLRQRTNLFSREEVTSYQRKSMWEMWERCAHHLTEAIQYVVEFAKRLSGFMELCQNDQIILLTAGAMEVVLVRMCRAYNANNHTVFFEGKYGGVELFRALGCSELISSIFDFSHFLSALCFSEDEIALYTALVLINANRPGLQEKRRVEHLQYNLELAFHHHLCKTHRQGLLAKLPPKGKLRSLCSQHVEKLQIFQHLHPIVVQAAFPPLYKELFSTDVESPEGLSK
#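 Compounds are pin-transferred onto Drosophila Schneider cells expressing a copper-inducible Gal4–ROR gamma transactivation domain fusion. After 1 hr, copper sulfate is added to 700 uM final; luciferase is read 20 hr later.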
# BRCA1 expr up: activators of BRCA1 expression; MCF7-BRCA1-FFLuc reporter, luminescence, 48 h; response scale: scaled: vehicle 0%, 10 µM genistein 100%; Potency, µM (titrated, usually from 46.1 µM), for the others: at the highest dose activation, most hits filed as activators; 1.1% of 380,000 active; note: potency is the fitted concentration of half-maximal effect; nearly all actives have a fitted effect of over 80% in size
#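 Luminescence from a BRCA1-driven firefly luciferase in MCF7 cells was read after 48 h compound exposure at 37 C. Data normalized against DMSO and a 10microM genistein activation control, then curve-fitted across the titration.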
# p53 reactivator: re-activators of mutant p53; H1299 p53-A138V BP100-luciferase reporter, luminescence, 24 h; 0.063% of 320,000 active; Potency, µM (titrated, usually from 92.2 µM), for inactives: at the top dose activity change, positive = activation, most hits filed as activators; note: potency is the fitted concentration of half-maximal effect; % of control where 0% means no effect; nearly all actives have a fitted effect of over 45% in size
#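 p53-null H1299 cells stably carrying temperature-sensitive p53-A138V and a BP100-luciferase reporter were pinned with compounds (4-point, 1:5 series) and held 24 hrs at 37 deg C. Luminescence was read 10 min after detection reagent.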
# Gal4-VP16 FLuc: inhibits Gal4-VP16 luciferase reporter, ROR gamma counter-screen; Drosophila S2 Gal4-VP16 UAS-luciferase, luminescence, 20 h; Potency, µM (doses to about 53.6 µM), for the others: at the highest dose activity, negative = inhibition, most hits filed as inhibitors; 3.5% of 310,000 active; AID 2546;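 note: Gal4-VP16 expression switched on by copper sulfate through the metallothionein promoter; potency is the fitted concentration of half-maximal effect; % is set by controls: 0 for no effect and ±100 for the full control effect; nearly all actives have a fitted effect of over 50% in size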
# * marks the source's active call; other numbers are inactive results; ? = inconclusive; / = not tested or not shown; [ ] = dose if it differs, or a comment. Only some compounds are listed: those with a hit (about 7.6% of all), similar ones and a draw of the others. Unless noted, calls come from the whole dose curve; as a rule, active = well fitted curve in the direction sought with a large enough effect; inconclusive = small, poorly fitted or top-dose-only effect, or another doubt; inactive = no such curve, though single readings can be large; an effect the other way counts as inactive or inconclusive.
SMILES,ELG1 repair inh,Giardia killer,RORg inh,BRCA1 expr up,p53 reactivator,Gal4-VP16 FLuc
CC1(C)Cc2ccccc2-c2nnc(-c3ccc4ccccc4n3)n21,-19%,6,-27%,-4%,-4%,-1%
COc1ccc(CNC(=O)c2c(C)nc3ccccn23)cc1,13µM*,1,?,-36%,7%,?
Cc1ccc(CCN2C(Nc3ccccc3)=NC[C@@H]2C)cc1,0%,-10,/,-8%,6%,/
COc1ccc2oc(=O)c(/C(C)=N/NC(=O)c3ccncc3)cc2c1,-3%,2,13µM*,-14%,-11%,?
COc1ccc(Cl)cc1Nc1nc(C)cc(C)c1C(N)=O,15%,-16,-15%,-28%,-4%,-16%
COc1ccc(-c2cc(-c3ccccc3)nc(-c3ccc4c(c3)NC(=O)CO4)c2)cc1,23µM*,-26,-9%,-4%[1.84 µM],-4%,-9%
O=C(Nc1ccc2c(c1)ncn2C1CCCCC1)c1ccco1,?,2,12%,13µM*,?,9%
CNC(=O)c1ccccc1NC(=O)c1cccc(S(=O)(=O)N2CCC(C)CC2)c1,?,-2,16%,-35%,-1%,-3%
O=C(O)CCCCCN1C(=O)/C(=C/c2ccncc2)SC1=S,-13%,8,11µM*,-68%,17%,10µM*
Cc1noc(C)c1C(=O)Nc1cccc(S(=O)(=O)N2CCCCC2)c1,-4%,-8,/,-16%,-1%,/
CC(C)C(=O)Nc1nc(-c2ccc3c(c2)CCN3C(=O)C2CC2)cs1,30%,-1,14%,65%,12%,16%
COc1cccc(-c2nnc(SCC(=O)Nc3cc(C)on3)o2)c1,?,2,13µM*,55%,?,-19%
Cc1nn(-c2ccccc2)cc1C(=S)Nc1ccccc1,?,29,11µM*,7.9µM*,?,10%
O=C(Nc1nc2ccccc2[nH]1)c1cccc([N+](=O)[O-])c1,?,-4,0.89µM*,60%,-3%,?
CC(C)c1nc2ccccc2n1CC(O)COC1CCCCC1 (stereo not given),-15%,14,-31%,-20%,3%,-15%
CCOc1ccc(-c2nnc(NC(=O)Cc3ccc(OC)cc3)o2)cc1,4%,-4,1.8µM*,27%,3%,4.5µM*
Cc1csc(=O)n1CC(=O)OCC(=O)Nc1ccccc1C(C)C,18%,19,/,-17%,1%,/
Cn1c(=O)[nH]c(=O)c2c1nc(N1CCCCC1)n2CCCSc1nc2ccccc2s1,21µM*,-12,?,-29%,-16%,-3%
CCC(=O)NCCCCCCCCCNC(=O)CC,?,-11,-1%,-17%,1%,7%
O=C(CNC(=O)c1ccc(N2C(=O)c3ccccc3C2=O)cc1)OCC(=O)c1cccc2ccccc12,2%,-6,-5%,15%,-2%,18%
C/C(=N\Nc1nc2ccccc2nc1C)c1ccccc1O,1%,22,0.22µM*,-11%,2%,2µM*
Cc1cc(NC(=O)c2cc(C(C)C)on2)no1,?,22,3%,11µM*,19%,8%
COc1ccc(Nc2cnn(-c3nc4ccccc4s3)c(=O)c2Cl)cc1,?,-28,9%[10 µM],-45%,-18%,?
O=C(/C=C/c1cn(-c2ccccc2)nc1-c1cccc(Cl)c1)N1CCN(c2ccccn2)CC1,21µM*,5,36%,-75%,6%,0%[10 µM]
O=C(NNS(=O)(=O)c1ccc2ccccc2c1)NC1CCCCC1,-8%,21,6%,-24%,-5%,4%
SMILES,ELG1 repair inh,Giardia killer,RORg inh,BRCA1 expr up,p53 reactivator,Gal4-VP16 FLuc
C=C1CSc2nc(=O)c3c4c(sc3n21)CCCC4,-5%,?,-10%,8%,12%,4%
O=C(Nc1ccc[n+](CC(=O)c2cccc3ccccc23)c1)c1ccccc1,-8%,16,?,-107%,2%,11µM*
COc1ccc(OC)c(N=c2ssnc2Cl)c1,-12%,0,18µM*,-36%,-1%,?
COc1ccccc1C(=O)N(CCC1CCCN1C)c1nc2ccccc2s1 (stereo not given),?,4,7.1µM*,-32%,11%,?
O=C(N/N=C/c1c(Cl)cccc1Cl)c1ccc(F)cc1,26%,3,11µM*,-11%,20%,-1%
CC(C)NC(=O)c1ccccc1NC(=O)C1COc2ccccc2O1 (stereo not given),21µM*,0,?,-25%,?,4%
CC(C)C(=O)N1CCN(c2ccc(NC(=O)c3ccc([N+](=O)[O-])o3)cc2)CC1,?,?,-6%,-82%,-13%,?
Cc1cc(NC(=O)C(=O)NCc2cccc(Cl)c2)no1,27%,-13,-14%,-4%,-4%,10%
COc1ccc(CNC(=O)Cn2cccc2C(=O)c2ccccc2C)cc1,?,-4,10%,9%,?,?
Cc1ccc(N(C(C)C(=O)N2CCOCC2)S(C)(=O)=O)cc1C (stereo not given),8%,-8,9%,21%,0%,4%
O=c1[nH]c(Cc2ccccn2)nc2scc(-c3ccc(Cl)cc3)c12,?,-17,5.6µM*,11%,4%,?
COc1ccc(C2CC3(CC(C)(C)NC(=S)N3)Oc3cc(O)cc(C)c32)cc1OC (stereo not given),-12%,-2,?,-48%,-3%,27%
CCN(CC1COc2ccccc2O1)C(=S)NC1CC2CCC1C2 (stereo not given),?,-15,8.9µM*,2%,12%,?
COC(=O)c1cc(=O)nc2sc3cc(OC)ccc3n12,2%,-18,25%,1%,-2%,-2%
O=C(O)c1ccc(CN2C(=O)CSC2=S)cc1,1%,6,10µM*,-33%,-22%,?
O=C(Nc1ccc(Cl)cc1)Nc1ccccc1C(=O)O,?,?,7.1µM*,?,-2%,11µM*
O=C(Nc1ccc2[nH]c(=S)sc2c1)c1ccccc1,?,-2,-23%,?,8%,10%
CC(=O)c1cccc(NC(=O)Nc2ccc(C(=O)N3CCOCC3)cc2)c1,10µM*,-11,?,9%,-11%,?
O=C(COc1ccccc1-c1ccccc1)NCCN1C(=O)S/C(=C\c2cccnc2)C1=O,?,12,-42%,-39%,-14%,20µM*

# Source: PubChem
